Inconclusive results are not listed. Active and inactive are the calls of the source. The call rests on the fitted dose curve; in most records, active means well fitted curve in the direction sought with a large enough effect in the repeat runs; inconclusive means weak or mixed curves; inactive means no such curve, though single readings can be large; an effect the other way counts as inactive or inconclusive.
Tests used:
[1] = qHTS RealTime-Glo MT Cell Viability Assay in HepG2 cells - 32 hour (AID 1224877); further: nearly all actives have a fitted effect of over 55% in size
Procedure, shortened: (§1)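 HepG2 suspension premixed with RealTime-Glo reagents is plated at 600 cells per well and left 5 h at 37 C/5% CO2. Compounds in DMSO then go in, and bioluminescence reflecting viable cell number is recorded over 40 h.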

[2] = qHTS RealTime-Glo MT Cell Viability Assay in HEK293 cells - 0 hour (AID 1224880); further: top concentration of the series differs between compounds; nearly all actives have a fitted effect of over 45% in size
Procedure, shortened: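 Luminescence readout at each listed time point; HEK293, 600 cells/well, RealTime-Glo MT reagent added with cells; compounds pinned (23 nL in DMSO) after 5 h at 37 C; continuous culture at 37 C.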

[3] = A CellTox Green Cytotoxicity Assay to monitor cytotoxicity in HepG2 cells - 0 hour (AID 1224882); further: nearly all actives have a fitted effect of over 35% in size
Procedure, shortened: (§2)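 HepG2, 600 cells/well premixed w/ CellTox Green; 5 h settle, 37 C/5% CO2; pintool cpd add (DMSO); 37 C, 40 h; fluorescence read at 0, 8, 16, 24, 32, 40 h.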

[4] = A CellTox Green Cytotoxicity Assay to monitor cytotoxicity in HEK293 cells - 8 hour (AID 1224884); further: nearly all actives have a fitted effect of over 35% in size
Procedure, shortened: (§3)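 Read-out: fluorescence of a cell-impermeant cyanine dye staining DNA of dead cells, proportional to cytotoxicity. HEK293, 600 cells/well with reagent, compound (23 nL DMSO) added after 5 h; reads at 0, 8, 16, 24, 32, 40 h.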

[5] = qHTS RealTime-Glo MT Cell Viability Assay in HepG2 cells - 16 hour (AID 1224885); further: nearly all actives have a fitted effect of over 50% in size
Procedure, shortened: as §1

[6] = A CellTox Green Cytotoxicity Assay to monitor cytotoxicity in HepG2 cells - 24 hour (AID 1224878); further: nearly all actives have a fitted effect of over 45% in size
Procedure, shortened: as §2

[7] = A CellTox Green Cytotoxicity Assay to monitor cytotoxicity in HepG2 cells - 40 hour (AID 1224879); further: nearly all actives have a fitted effect of over 40% in size; further: potency means the concentration at half of the fitted maximal effect
Procedure, shortened: as §2

[8] = A CellTox Green Cytotoxicity Assay to monitor cytotoxicity in HEK293 cells - 32 hour (AID 1224881); further: nearly all actives have a fitted effect of over 40% in size; further: potency means the concentration at half of the fitted maximal effect
Procedure, shortened: as §3

[9] = A CellTox Green Cytotoxicity Assay to monitor cytotoxicity in HepG2 cells - 16 hour (AID 1224876); further: nearly all actives have a fitted effect of over 45% in size
Procedure, shortened: as §2

[10] = A CellTox Green Cytotoxicity Assay to monitor cytotoxicity in HepG2 cells - 32 hour (AID 1224883); further: nearly all actives have a fitted effect of over 50% in size
Procedure, shortened: as §2

Measured: Potency

Nc1nnnn1-c1ccccc1
inactive: [1] | [2] | [3] | [4] | [5]

CCCCCCCCCCCCCCCCCC#N
inactive: [1] | [6] | [7] | [2] | [8] | [3] | [4]

Cn1c(=O)c2c(ncn2CCO)n(C)c1=O
inactive: [1] | [2] | [4] | [5]

Cc1ncc([N+](=O)[O-])n1CC(C)O (stereo not drawn)
inactive: [9] | [1] | [7] | [2] | [8] | [3] | [4]

CCCCCC/C=C/C(=O)OC
inactive: [1] | [2] | [4] | [5]

CC/C=C\CCOC(=O)c1ccccc1O
active: [7] 21.9 µM
inactive: [1] | [2] | [8] | [3] | [4] | [5]

CC(=O)c1cc(C)oc1C
inactive: [9] | [1] | [7] | [2] | [8] | [3] | [4] | [5]

CCCC(=O)OC/C=C(\C)CCC=C(C)C
inactive: [9] | [1] | [7] | [2] | [3] | [10] | [4] | [5]

C=CCCCCCCCCC(=O)OCCCC
inactive: [9] | [1] | [2] | [8] | [3] | [4] | [5]

CN(C)CC/C=C1/c2ccccc2COc2ccc(CC(=O)O)cc21
inactive: [9] | [6] | [7] | [8] | [3] | [10] | [4]

C=C(C)[C@@H]1CC=C(C)CC1
inactive: [9] | [1] | [7] | [2] | [8] | [3] | [4] | [5]

OCCN1CCOCC1
inactive: [9] | [1] | [7] | [2] | [3] | [4] | [5]

CC(=O)CCC1=C(C)CCCC1(C)C
inactive: [1] | [2] | [8] | [3] | [4]

O=C(O)CCCCCC(=O)O
inactive: [9] | [1] | [7] | [2] | [3] | [10] | [5]
active: [8] 22 µM

COC(=O)/C=C\C(=O)O
inactive: [9] | [1] | [7] | [2] | [3] | [10] | [4] | [5]

O=C(O)c1cc2ccccc2nc1C(=O)O
inactive: [9] | [1] | [7] | [2] | [8] | [3] | [4]

CCO[Si](CC)(OCC)OCC
inactive: [9] | [1] | [7] | [2] | [8] | [10] | [4]

COS(=O)(=O)O
inactive: [1] | [2] | [8] | [3] | [4] | [5]

COC(=O)CCCCC(CCSS/C(CCO)=C(\C)N(C=O)Cc1cnc(C)nc1N)SC(C)=O (stereo not drawn)
inactive: [9] | [1] | [7] | [2] | [8] | [10] | [4] | [5]

O=C(O)CSCC(=O)NC1CCSC1=O (stereo not drawn)
inactive: [9] | [1] | [7] | [2] | [3] | [10] | [4] | [5]

O=C(CN1CCNCC1)NC1CCCCC1
inactive: [9] | [1] | [7] | [2] | [8] | [10] | [4] | [5]

CCCC(=O)OCCC(C)CCC=C(C)C (stereo not drawn)
inactive: [9] | [1] | [7] | [3] | [10] | [4]

CC(=O)O[C@H]1C[C@@H]2CC[C@@]1(C)C2(C)C
inactive: [9] | [1] | [7] | [2] | [8] | [3] | [4] | [5]

CCCCCc1cccc(=O)o1
inactive: [9] | [1] | [7] | [2] | [8] | [3] | [10] | [4] | [5]

CC(=O)C(C)O (stereo not drawn)
inactive: [9] | [1] | [7] | [2] | [8] | [3] | [4] | [5]

CCC(=O)Oc1ccc2c(c1)CC[C@@H]1[C@@H]2CC[C@@]2(C)[C@H]1C[C@@H](OC(=O)CC)[C@@H]2OC(=O)CC
inactive: [1] | [7] | [2] | [8] | [10] | [4] | [5]

C=CC/C=C/C
inactive: [9] | [1] | [7] | [2] | [8] | [3] | [4] | [5]

CCCCOC(=O)C(C)O (stereo not drawn)
inactive: [9] | [1] | [7] | [2] | [8] | [10] | [4] | [5]

Source: PubChem BioAssay (Tox21)
